# Bioassay records deposited in PubChem by several laboratories.
# CYP2C9 inh = human CYP2C9 inhibition; inhibition, % at 5 µM; 96,000 tested, 20% active; CYP2C9 Supersomes, luciferin-H conversion, luminescence; AID 777;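 active = blocking of liver enzyme CYP2C9 beyond about 50% at 5 µM, limit read from the data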
# CYP2C19 inhib = inhibitors of human CYP2C19 | P33261 | CYP2C19 Supersomes, luciferin-H EGE luminescence, 30 min | inhibition, % at 5 µM | 96,000 tested, 21% active;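 active = CYP2C19 inhibition above a set limit at 5 µM in the primary screen, cut at about 50% in these data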;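 note: plate controls were negative control wells for no effect and 2.5 mM tranylcypromine positive control for full effect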
# Target sequence (P33261 whole entry, looked up): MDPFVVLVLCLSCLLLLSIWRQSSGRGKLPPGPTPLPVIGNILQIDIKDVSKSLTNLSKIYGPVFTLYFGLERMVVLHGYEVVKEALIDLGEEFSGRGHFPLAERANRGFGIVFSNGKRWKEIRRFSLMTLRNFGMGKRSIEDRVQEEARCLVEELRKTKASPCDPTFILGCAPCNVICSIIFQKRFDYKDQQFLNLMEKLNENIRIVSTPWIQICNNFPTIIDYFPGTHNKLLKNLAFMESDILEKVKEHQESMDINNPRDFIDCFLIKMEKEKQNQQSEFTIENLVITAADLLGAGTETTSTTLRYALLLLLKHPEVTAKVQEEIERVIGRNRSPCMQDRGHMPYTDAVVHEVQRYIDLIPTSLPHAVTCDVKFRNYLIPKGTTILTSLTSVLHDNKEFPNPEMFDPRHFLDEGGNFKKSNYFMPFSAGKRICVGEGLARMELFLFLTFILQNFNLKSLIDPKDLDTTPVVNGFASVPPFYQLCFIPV
# CYP2C19 act = increases human CYP2C19 enzyme activity; 96,000 tested, under 10 active; recombinant CYP2C19, luciferin-H EGE luminescence; active compounds read high; 0 = fully inhibited enzyme, 1 = untreated enzyme; activation factor at 5 µM;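 active = activation factor of at least 2 at 5 µM in the primary screen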;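 note: 0 = wells with 2.5 mM tranylcypromine and 1 = vehicle-only wells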
# PostGolgi yeast = growth inhibition of a yeast mutant, post-Golgi transport screen; post-Golgi transport phenotypic cell assay; inhibition, % at 10 µM; 98,000 tested, 0.9% active;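 note: yeast cells grown in 1536-well plates; yeast grown about 18 h at 30C before absorbance read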
# PostGolgi ctrl = yeast control strain growth, post-Golgi counter-screen; 98,000 tested, 5% active; efflux-deficient yeast background strain, growth absorbance A615, 16 h; inhibition, % at 10 µM; AID 738
# CYP2C9 act = activators of human CYP2C9 | P11712 | recombinant CYP2C9, luciferin-H conversion, luminescence; active compounds read high; factor 1 = untreated enzyme, 0 = blocked | activation factor at 5 µM | 96,000 tested, 1.4% active | AID 1024;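 active = activation factor of 2 or more for CYP2C9 at a 5 µM dose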;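 note: 0 = sulfaphenazole-blocked wells and 1 = vehicle-only wells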
# An asterisk follows results filed as active; x = not tested or not shown. The list is not random: actives were taken first. Their share in the collection is about 32%. Cut-off read from the data, not from the text of the source, unless noted: active = inhibition above about 30%; inactive = the rest.
SMILES,CYP2C9 inh,CYP2C19 inhib,CYP2C19 act,PostGolgi yeast,PostGolgi ctrl,CYP2C9 act
CC(C)Oc1ccc(CNC(=S)N/N=C/c2cccnc2)cc1,32,18,0.8,5,27,0.7
O=C(Nc1ccncc1)C1COc2ccccc2O1 (stereo not given),52*,96*,0,-8,-8,0.5
COc1cccc(CC(NC(C)=O)C(=O)NC2CCN(S(=O)(=O)c3ccc4ccccc4c3)CC2)c1 (stereo not given),-5,-1,1,4,0,1
COc1ccnc(Oc2ccc(F)cc2)c1C(=O)N/C=N/OCc1ccc(F)cc1,28,64*,0.4,6,26,0.7
O=C(CSc1ccc(Cl)cc1)N1CCC(c2nc3ccccc3s2)CC1,54*,25,0.8,3,41*,0.5
Cc1nnc(SCC(=O)N2c3ccccc3CC2C)s1 (stereo not given),14,69*,0.3,-1,11,0.9
CCOC(=O)c1c(NC(=O)CN2CCCCC2)sc2c1CCC(C=O)=C2Cl,-1,-5,1.1,40*,8,1
O=C(Nc1ccccc1-c1nnc(SCc2ccccc2)o1)c1ccccc1,79*,16,0.8,9,18,0.2
COc1ccc2c(CC(=O)N3CCN(S(=O)(=O)c4cccs4)CC3)coc2c1,34,90*,0.1,-3,7,0.7
CCC(=O)Nc1ccc(C(=O)Cn2nc(C(=O)O)c3ccccc3c2=O)cc1,31,25,0.8,-4,9,0.7
COc1ccc(C(NC(=O)CNC(C)=O)C(=O)Nc2ccc3c(c2)OCCO3)cc1 (stereo not given),5,16,0.8,-3,1,0.9
O=C(c1ccccc1)N(Cc1ccco1)C1CCS(=O)(=O)C1 (stereo not given),-9,14,0.9,-4,2,1.1
COc1cccc(-c2ccc(C#N)c(OC(=O)c3ccc(Cl)cc3)n2)c1,27,11,0.9,-9,0,0.7
Cn1c(=O)c2c(ncn2CC(O)CNc2ccc(Cl)cc2)n(C)c1=O (stereo not given),-2,20,0.8,21,6,1
COc1ccc(CCC(=O)N2CCc3ccccc32)cc1,-2,60*,0.4,4,30,1
COc1ccc(C(=O)N2CCN(C(=O)Cc3ccccc3)CC2)cc1OC,0,7,0.9,0,47*,1
COc1ccc(-c2oc(NC(C)=O)c(C#N)c2-c2ccc(OC)cc2)cc1,72*,57*,0.4,-6,7,0.3
CCC1(O)c2ccccc2-c2ncccc21 (stereo not given),-4,5,1,-6,-4,1
O=C(O)CSc1nc2ccccc2[nH]1,-8,-14,1.1,20,-3,1.1
Cn1ccnc1SCC(=O)NC12CC3CC(CC(C3)C1)C2,5,92*,0.1,2,3,0.9
CCOC(=O)c1ccccc1-c1csc(NS(=O)(=O)c2ccc(Cl)cc2)n1,99*,33,0.7,6,12,0
O=C(Cc1ccccc1)NCCc1cn2ccsc2n1,0,22,0.8,2,-1,1
CCOC(=O)c1cnn(-c2ncnc3sc(C)c(C)c23)c1N,5,7,0.9,-4,0,0.9
Cc1ccc(S(=O)(=O)N2C(=S)SCC2(C)C)cc1,-7,74*,0.3,3,10,1.1
O=C(Nc1ccc(-c2nnc(-c3ccco3)o2)cc1)C(c1ccccc1)c1ccccc1,72*,-20,1.2,-3,4,0.3
SMILES,CYP2C9 inh,CYP2C19 inhib,CYP2C19 act,PostGolgi yeast,PostGolgi ctrl,CYP2C9 act
O=C(Nc1ccccc1O)c1ccc(Cl)cc1,-8,1,1,3,5,1.1
CN(C(=O)CSc1nc(-c2ccc(F)cc2)cs1)C1CCS(=O)(=O)C1 (stereo not given),-264,37,0.6,-5,-3,3.6*
O=C(CSC1CCCCC1)Nc1nccs1,42,84*,0.2,6,-4,0.6
CCCOc1ccc(-c2cnc(N)s2)cc1,22,15,0.8,-6,8,0.8
COc1ccc(C2CC3CC(c4ccccc4)N2O3)cc1 (stereo not given),48,91*,0.1,-1,9,0.5
COc1ccc(CCn2c(N)c(C#N)c3nc4ccccc4nc32)cc1OC,40,98*,0,2,6,0.6
CC(=O)Nc1ccc(C(=O)N2CCCC2)cc1,-10,6,0.9,6,4,1.1
CCOC(=O)C1=C(C)Nc2nnnn2C1c1cccc(OC)c1OC (stereo not given),x,x,x,-1,21,x
CCCCCCCCCS(=O)(=O)N/N=C/c1cccc([N+](=O)[O-])c1,68*,22,0.8,2,15,0.3
O=S(=O)(c1ccc(OCc2nc3ccccc3s2)c(Cl)c1)N1CCOCC1,43,26,0.7,14,0,0.6
Cc1ccc(S(=O)(=O)N(Cc2cc3cc4c(cc3[nH]c2=O)OCCO4)CC2CCCO2)cc1 (stereo not given),24,21,0.8,-10,-13,0.8
S=c1[nH]nc(Cc2cccc3ccccc23)n1-c1ccccc1,90*,47,0.5,1,-1,0.1
O=C(CCc1ccccc1)Nc1nc2n(n1)C(c1ccccc1)CC(=O)N2 (stereo not given),-7,-13,1.1,-5,-6,1.1
NC(=O)CCNC(=O)c1ccc(Cl)cc1,-4,1,1,-5,2,1
O=C(CSc1ncnc2c1oc1ccccc12)N1CCc2ccccc2C1,18,12,0.9,x,x,0.8
COc1ccccc1-c1cc(C(=O)NC(C)c2ccccc2)no1 (stereo not given),-179,10,0.9,14,61*,2.8*
Cc1cc(NC(=O)CSc2nnc(-c3cccnc3)n2C2CCCCC2C)no1 (stereo not given),9,21,0.8,-2,16,0.9
Oc1ccc(/C=N/Nc2nccnc2Cl)cc1,100*,98*,0,-3,3,0
O=[N+]([O-])c1cc(Cl)ccc1NCCNc1ncc(C(F)(F)F)cc1Cl,33,88*,0.1,-7,1,0.7
Cc1cccc(-n2nnc(C(=O)NCc3ccccc3)c2N)c1,x,x,x,4,16,x
COCCN1Cc2cccc(C(=O)N3CCN(c4cc(C)ccc4C)CC3)c2C1=O,71*,75*,0.3,-4,3,0.3
Cc1noc(/C=C/N(C)C)c1S(=O)(=O)N1CCCC(C(=O)Nc2ccc3c(c2)OCO3)C1 (stereo not given),67*,48,0.5,5,-1,0.3
